Source: PubChem BioAssay (Tox21)
Records with an inconclusive call do not appear. Calls of active or inactive are those of the source. Unless noted, calls come from the whole dose curve.

Experiments:
[1] = Nuclear factor erythroid 2-related factor 2/antioxidant responsive element (Nrf2/ARE) small molecule agonists: qHTS cell viability counter screen in human keratinocytes (AID 1919968; active = well fitted curve in the direction sought with a large enough effect in the repeat runs; an effect the other way counts as inactive or inconclusive; note: nearly all actives have a fitted effect of over 55% in size)
Summary of the method: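 Parallel cytotoxicity read: KeratinoSens HaCaT cells, compound treatment 23 h, viability by CellTiter-Fluor fluorescence 1 h post-reagent.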

[2] = Nuclear factor erythroid 2-related factor 2/antioxidant responsive element (Nrf2/ARE) small molecule agonists: luciferase reporter gene qHTS assay in human keratinocytes (AID 1919969); note: nearly all actives have a fitted effect of over 35% in size; note: potency is the fitted concentration of half-maximal effect
[3] = target: Gonadotropin-releasing hormone receptor (Homo sapiens) (UniProt P30968); assay: Human gonadotropin-releasing hormone receptor (GnRHR) small molecule agonists, calcium flux assay in GnRHR-HEK293 cells (AID 1920063); note: nearly all actives have a fitted effect of over 35% in size
Summary of the method: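 Calcium flux, agonist mode, human GnRHR stably integrated in HEK293; dye 1 h at 37 C before compound; Ex/Em=480/540 kinetic read, 3 min; 15 concentrations, triplicate.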

[4] = target: KiSS-1 receptor (Homo sapiens) (UniProt Q969F8); assay: Human kisspeptin (KISS1R) small molecule agonists, calcium flux assay in KISS1R-HEK293 cells (AID 1920064; active = well fitted curve in the direction sought with a large enough effect in the repeat runs; an effect the other way counts as inactive or inconclusive)
Summary of the method: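 Triplicate 15-concentration series were applied to dye-loaded human KISS1R HEK293 cells, and agonist-evoked calcium fluorescence was captured for 3 min.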

[5] = G protein-coupled receptor (GPCR) small molecule agonists, calcium flux assay: HEK293 wild type cell line counter screen (AID 1920065)
Summary of the method: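 Non-specific calcium responders were flagged by adding DMSO-dissolved compounds to dye-loaded cells and reading 480/540 nm fluorescence each second for 3 min; ATP served as positive control.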

[6] = p53 small molecule agonists, cell-based qHTS assay with human liver microsomes (AID 1963577)
Summary of the method: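 Fluorescence of the beta-lactamase reporter in p53RE-bla cells, detected with LiveBLAzer substrate (2 h, room temperature, dark), served as the read-out after 16 h compound exposure at 37 C with human liver microsomes and NADPH, each 0.5 mg/mL final.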

[7] = p53 small molecule agonists, cell-based qHTS assay with rat liver microsomes (AID 1963578)
Summary of the method: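 Cells carrying a p53 response element–beta-lactamase reporter were plated and rested 5 h, then dosed with compound in DMSO plus rat liver microsomes and NADPH, each at 0.5 mg/mL final. After 16 h at 37 C, LiveBLAzer substrate was added for 2 h.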

[8] = p53 small molecule agonists, cell-based qHTS assay with human liver microsomes: qHTS cell viability counter screen (AID 1963579); note: nearly all actives have a fitted effect of over 45% in size
Summary of the method: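 Cytotoxicity counter screen: p53RE-bla, 4,000 cells/well; 5 h settle, 37 C/5% CO2; cpd + HLM 0.5 mg/mL + NADPH 0.5 mg/mL (final); 16 h, 37 C; CellTiter-Glo, 30 min RT, luminescence.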

[9] = p53 small molecule agonists, cell-based qHTS assay with rat liver microsomes: qHTS cell viability counter screen (AID 1963580); note: nearly all actives have a fitted effect of over 45% in size
Summary of the method: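 Cytotoxicity counter screen: intracellular ATP measured by CellTiter-Glo luminescence in the same wells as the beta-lactamase reporter read, on HCT-116 p53RE-bla cells exposed 16 h at 37 C to compounds with rat liver microsomes and NADPH, each 0.5 mg/mL final.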

[10] = p53 small molecule agonists, cell-based qHTS assay: qHTS cell viability counter screen (AID 1963581); note: nearly all actives have a fitted effect of over 45% in size
Summary of the method: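 Multiplexed with the reporter read, a CellTiter-Glo step (30 min, room temperature) gauges ATP-based viability of HCT-116 p53RE-bla cells after 16 h compound incubation at 37 C.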

[11] = p53 small molecule agonists, cell-based qHTS assay (AID 1963582; active = well fitted activation curve with a large enough effect in the signal ratio in the repeat runs, not every such curve was filed as active; the % refers to the signal ratio)
Summary of the method: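 Beta-lactamase reporter cells (p53RE-bla) treated with compounds for 16 h at 37 C; FRET substrate, 2 h, room temperature; fluorescence intensity.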

[12] = target: 5-hydroxytryptamine receptor 2A (Homo sapiens) (UniProt P28223); assay: 5-hydroxytryptamine receptor 2A (HTR2A) small molecule antagonists, cell-based qHTS assay (AID 1963586); note: nearly all actives have a fitted effect of over 45% in size
Summary of the method: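 CHO cells stably expressing human HTR2A were plated for 18 h at 37 C, then loaded with calcium dye for 1 h. Compounds were preincubated 5 min at room temperature before DOI (4 nM solution) was added. Kinetic fluorescence was read for 3 min.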

[13] = target: 5-hydroxytryptamine receptor 2A (Homo sapiens) (UniProt P28223); assay: 5-hydroxytryptamine receptor 2A (HTR2A) small molecule agonists, cell-based qHTS assay (AID 1963587); note: nearly all actives have a fitted effect of over 30% in size
Summary of the method: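 CHO cells stably expressing human HTR2A, plated 18 h, loaded with calcium dye 1 h at 37 C. Agonist mode: compounds added and intracellular calcium fluorescence recorded kinetically for 2 min at 1 sec intervals.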

[14] = target: Muscarinic acetylcholine receptor M1 (Homo sapiens) (UniProt P11229); assay: Cholinergic receptor muscarinic 1 (CHRM1) small molecule antagonists, cell-based qHTS assay (AID 1963588); note: nearly all actives have a fitted effect of over 40% in size
Summary of the method: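 Compounds were tested at 15 concentrations in three independent runs. Dye-loaded CHRM1-CHO cells were exposed 5 min at room temperature before stimulation by acetylcholine added at 50nM. Intracellular calcium was read kinetically on FDSS for 3 min.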

[15] = target: Muscarinic acetylcholine receptor M1 (Homo sapiens) (UniProt P11229); assay: Cholinergic receptor muscarinic 1 (CHRM1) small molecule agonists, cell-based qHTS assay (AID 1963589); note: nearly all actives have a fitted effect of over 35% in size
Summary of the method: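 qHTS, 15-point titration, 3 independent runs: compounds pin-transferred onto dye-loaded CHRM1-CHO cells (human M1), calcium fluorescence followed every second to detect agonism.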

[16] = cAMP Responsive Elements (CRE) small molecule agonists, cell-based qHTS assay (AID 1963590)
Summary of the method: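 Quantitative HTS for CRE agonists: HEK 293T CRE-bla cells, overnight plating, 3 h compound incubation at 37 C/5% CO2, then 2 h room-temperature LiveBLAzer B/G FRET substrate loading.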

[17] = cAMP Responsive Elements (CRE) small molecule antagonists, cell-based qHTS assay (AID 1963591; active = well fitted inhibition curve with a large enough effect in the signal ratio in the repeat runs, not every such curve was filed as active; the % refers to the signal ratio)
Summary of the method: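 Fluorescence intensity from cleaved LiveBLAzer B/G substrate (2 h, room temperature) quantified CRE-bla activity in HEK 293T cells exposed 3 h to compound with 0.25 uM final NKH477.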

[18] = target: Beta-2 adrenergic receptor (Homo sapiens) (UniProt P07550); assay: Adrenergic beta2 receptor (ADRB2) small molecule antagonists, cell-based qHTS assay (AID 1963592); note: series mostly up to about 92 µM; nearly all actives have a fitted effect of over 50% in size
Summary of the method: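 Assay format: CHO-ADRB2 cells, 18-20hr seeding at 37C/5% CO2, then compound plus 1nM isoproterenol agonist mix for 0.5hr RT. Homogeneous time-resolved fluorescence cAMP detection after 1hr, expressed as 665/615 nm ratio.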

[19] = target: D(2) dopamine receptor (Homo sapiens) (UniProt P14416); assay: Dopamine D2 receptor (DRD2) small molecule antagonists, cell-based qHTS assay (AID 1963595; active = well fitted inhibition curve with a large enough effect in the signal ratio in the repeat runs, with a control signal flat; the % refers to the signal ratio)
Summary of the method: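 In this cell-based antagonist screen, compounds act for 10 min at room temperature before a 30 min challenge with 12 nM quinpirole and 200 nM NKH477. cAMP is quantified by HTRF competition in DRD2-HEK293 cells containing 0.1 mM Ro20-1724.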

[20] = target: D(2) dopamine receptor (Homo sapiens) (UniProt P14416); assay: Dopamine D2 receptor (DRD2) small molecule agonists, cell-based qHTS assay (AID 1963594); note: nearly all actives have a fitted effect of over 35% in size
Summary of the method: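 HEK293 cells stably expressing human DRD2, pre-treated with PDE inhibitor Ro20-1724 (0.1 mM final) and compound 10 min at room temperature, then stimulated with NKH477 (200nM […]) for 30 min. cAMP read by HTRF (665/620 nm).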

Measured: Potency

5-hydroxytryptamine receptor 2A (Homo sapiens), sequence (P28223 whole entry, looked up): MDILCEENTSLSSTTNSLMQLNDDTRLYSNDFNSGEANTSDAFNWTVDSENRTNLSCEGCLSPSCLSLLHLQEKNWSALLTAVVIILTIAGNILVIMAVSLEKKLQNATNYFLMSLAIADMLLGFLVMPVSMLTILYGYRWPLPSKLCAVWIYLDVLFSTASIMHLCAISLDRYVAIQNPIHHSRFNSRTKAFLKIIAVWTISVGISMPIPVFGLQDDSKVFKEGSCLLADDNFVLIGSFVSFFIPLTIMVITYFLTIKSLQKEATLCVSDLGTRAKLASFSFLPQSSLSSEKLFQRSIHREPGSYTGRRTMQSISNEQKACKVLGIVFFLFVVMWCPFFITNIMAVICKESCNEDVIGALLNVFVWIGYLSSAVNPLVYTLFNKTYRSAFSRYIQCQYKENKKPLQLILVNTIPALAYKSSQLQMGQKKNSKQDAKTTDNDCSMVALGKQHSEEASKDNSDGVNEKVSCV
Beta-2 adrenergic receptor (Homo sapiens), sequence (P07550 whole entry, looked up): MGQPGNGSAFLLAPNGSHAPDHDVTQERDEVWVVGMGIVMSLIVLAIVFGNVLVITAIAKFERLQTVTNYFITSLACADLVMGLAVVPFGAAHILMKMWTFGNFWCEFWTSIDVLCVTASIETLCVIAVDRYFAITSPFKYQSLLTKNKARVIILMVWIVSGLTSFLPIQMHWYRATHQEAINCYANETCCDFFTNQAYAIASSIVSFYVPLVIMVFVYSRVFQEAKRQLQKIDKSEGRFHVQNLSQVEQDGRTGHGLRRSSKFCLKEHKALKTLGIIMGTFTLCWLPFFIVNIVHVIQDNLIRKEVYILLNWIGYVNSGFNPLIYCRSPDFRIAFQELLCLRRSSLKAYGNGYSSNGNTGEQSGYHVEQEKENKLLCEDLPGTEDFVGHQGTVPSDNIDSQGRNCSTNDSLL
Gonadotropin-releasing hormone receptor (Homo sapiens), sequence (P30968 whole entry, looked up): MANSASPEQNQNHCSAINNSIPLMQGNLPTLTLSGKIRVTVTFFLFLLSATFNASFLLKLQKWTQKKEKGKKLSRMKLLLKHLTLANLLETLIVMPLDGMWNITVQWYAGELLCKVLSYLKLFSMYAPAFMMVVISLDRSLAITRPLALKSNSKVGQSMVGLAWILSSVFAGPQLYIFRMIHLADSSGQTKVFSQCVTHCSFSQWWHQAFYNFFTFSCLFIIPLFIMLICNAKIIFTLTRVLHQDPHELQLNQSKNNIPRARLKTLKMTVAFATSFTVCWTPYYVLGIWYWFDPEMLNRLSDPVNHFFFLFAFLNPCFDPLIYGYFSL
Muscarinic acetylcholine receptor M1 (Homo sapiens), sequence (P11229 whole entry, looked up): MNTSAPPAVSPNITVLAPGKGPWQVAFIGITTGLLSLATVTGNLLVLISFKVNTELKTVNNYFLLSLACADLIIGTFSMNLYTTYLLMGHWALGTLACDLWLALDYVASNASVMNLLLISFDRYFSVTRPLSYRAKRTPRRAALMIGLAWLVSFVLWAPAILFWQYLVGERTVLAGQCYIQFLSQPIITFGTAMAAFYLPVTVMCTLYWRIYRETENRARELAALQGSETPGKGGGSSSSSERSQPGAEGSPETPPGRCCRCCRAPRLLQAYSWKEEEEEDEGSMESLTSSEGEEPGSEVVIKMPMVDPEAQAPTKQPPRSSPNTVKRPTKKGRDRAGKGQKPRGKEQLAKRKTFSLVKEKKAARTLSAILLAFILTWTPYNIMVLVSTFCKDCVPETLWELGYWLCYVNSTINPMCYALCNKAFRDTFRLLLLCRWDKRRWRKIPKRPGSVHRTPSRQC
KiSS-1 receptor (Homo sapiens), sequence (Q969F8 whole entry, looked up): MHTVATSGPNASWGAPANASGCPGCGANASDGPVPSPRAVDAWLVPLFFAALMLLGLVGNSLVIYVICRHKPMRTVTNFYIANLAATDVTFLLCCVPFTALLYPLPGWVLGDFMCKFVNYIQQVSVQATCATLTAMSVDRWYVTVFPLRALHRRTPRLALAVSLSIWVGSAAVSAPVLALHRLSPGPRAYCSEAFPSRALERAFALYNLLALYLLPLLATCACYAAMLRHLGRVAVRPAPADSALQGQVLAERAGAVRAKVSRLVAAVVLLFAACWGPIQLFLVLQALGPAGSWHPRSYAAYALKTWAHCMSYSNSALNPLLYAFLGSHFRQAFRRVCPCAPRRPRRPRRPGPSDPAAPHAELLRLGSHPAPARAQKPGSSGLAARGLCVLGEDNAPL
D(2) dopamine receptor (Homo sapiens), sequence (P14416 whole entry, looked up): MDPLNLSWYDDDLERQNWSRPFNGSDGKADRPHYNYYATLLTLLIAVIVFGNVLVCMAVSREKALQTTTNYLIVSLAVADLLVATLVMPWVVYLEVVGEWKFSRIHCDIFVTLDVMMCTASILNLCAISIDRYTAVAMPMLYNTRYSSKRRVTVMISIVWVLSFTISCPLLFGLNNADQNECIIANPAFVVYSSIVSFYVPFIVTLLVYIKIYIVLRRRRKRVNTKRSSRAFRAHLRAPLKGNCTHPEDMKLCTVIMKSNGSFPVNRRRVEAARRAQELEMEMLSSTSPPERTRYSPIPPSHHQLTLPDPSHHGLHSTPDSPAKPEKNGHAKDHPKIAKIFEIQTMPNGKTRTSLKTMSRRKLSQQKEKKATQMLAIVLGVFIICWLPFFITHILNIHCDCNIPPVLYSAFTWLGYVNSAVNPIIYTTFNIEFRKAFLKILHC

CC(C)(C)OOC(C)(C)CCC(C)(C)OOC(C)(C)C
not listed: [20]
inactive: all other assays above

N#CCCC#N
inactive: all assays above

CCC(C)(C#N)N=NC(C)(C#N)CC (centres undefined)
inactive: all assays above

CCC(=O)Nc1ccc(Cl)c(Cl)c1
inactive: all assays above

O=c1[nH]c(=O)[nH]c(=O)[nH]1
inactive: all assays above

ClCCBr
inactive: all assays above

CNC(=O)Oc1c(C(C)(C)C)cc(C)cc1C(C)(C)C
active: [2] 61.1 µM
inactive: all other assays above
